Data on eight compounds can be found in PubChem BioAssay (NCI).

This is part of a sample that, as a whole, favours compounds with a hit. Of some 83,000 tested, about 20% had one in any assay.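 Treatment: one concentration, 48 hours, 96-well format. Scoring: percent growth, with anything below 10 considered active.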 Values without a mark were called inactive. The source made the active and inactive calls.

Some test systems named below: DU-145 prostate; K-562 leukemia; MALME-3M melanoma; MDA-MB-231 breast; RXF 393 renal; SF-268 CNS; SF-295 CNS; SF-539 CNS; UACC-257 melanoma; M14 melanoma; HCT-15 colon; HT29 colon; SNB-75 CNS; SNB-19 CNS; PC-3 prostate; SK-MEL-5 melanoma; LOX IMVI melanoma; SK-MEL-28 melanoma; U251 CNS; UACC-62 melanoma.
Holding throughout (test): NCI-60 one-dose screen, 48 h (100 = growth as untreated, 0 = no growth, -100 = all killed)
Common to all, as to details: 10 µM

On to `NC1=CC(=O)C(=O)c2cccnc21`, for which the growth in the assay on DU-145 prostate was 28.3%; in the assay with K-562 leukemia, 88.4%; with MALME-3M melanoma, -0.873% (active); with MDA-MB-231 breast, 83.9%; in the assay on RXF 393 renal, 83.5%; in the assay with SF-268 CNS, 90.4%. The growth in the assay with SF-295 CNS was 77.3%; in the assay on SF-539 CNS, 101%; in the assay on UACC-257 melanoma, 64.4%; with M14 melanoma, 32.1%; in the assay with HCT-15 colon, 66.7%; with HT29 colon, 103%. Also, the growth with SNB-75 CNS is 45.5%; in the assay on SNB-19 CNS it was 66.5%; in the assay with PC-3 prostate, 78.2%; in the assay on SK-MEL-5 melanoma, 21%; in the assay on LOX IMVI melanoma, 25.9%; in the assay with SK-MEL-28 melanoma it was 83.7%.
`O=C1c2c(c3c4ccccc4n(CCCCCCN4CCOCC4)c3c3[nH]c4ccccc4c23)C(=O)N1O`: the growth with DU-145 prostate was 109%; in the assay on K-562 leukemia it was -32.9% (active); in the assay on MALME-3M melanoma it was 117%; in the assay on MDA-MB-231 breast, 48.5%; in the assay on RXF 393 renal, 90.3%; in the assay with SF-268 CNS, 92.9%. Moreover, the growth in the assay on SF-295 CNS is 108%; in the assay with SF-539 CNS it was 92.4%; with M14 melanoma, 81.9%; in the assay on HCT-15 colon it was 16.5%; with HT29 colon it was 24.3%; in the assay with SNB-75 CNS it was 74.9%. The growth with SNB-19 CNS is 97%; in the assay on U251 CNS, -23.2% (active); in the assay on SK-MEL-5 melanoma it was 23.4%; in the assay with UACC-62 melanoma it was 82.7%; in the assay on LOX IMVI melanoma, -88.4% (active); in the assay with SK-MEL-28 melanoma, 118%.
On to `COc1cc(C(=O)/C=C/c2c[nH]c3ccccc23)cc(OC)c1OC`, for which the growth is 5.54% (active) in the assay on DU-145 prostate; 11.3% in the assay on K-562 leukemia; 52.5% in the assay on MALME-3M melanoma; 13% with MDA-MB-231 breast; 43% with RXF 393 renal; 20.3% in the assay on SF-268 CNS. For the same compound, the growth is 16.9% in the assay with SF-295 CNS; -1.84% (active) with SF-539 CNS; 8.91% (active) in the assay on M14 melanoma; 19% in the assay on HCT-15 colon; -21.1% (active) in the assay on HT29 colon; 45.9% with SNB-75 CNS. The growth with SNB-19 CNS is 34.9%; in the assay with U251 CNS, 14.7%; in the assay on PC-3 prostate it was 35.4%; in the assay on SK-MEL-5 melanoma, -53.1% (active); in the assay with LOX IMVI melanoma, 14.4%; in the assay with SK-MEL-28 melanoma it was 64.7%.
Turning to `COc1ccc(/C=C/C(=O)C(=O)/C=C/c2ccc(OC)c(OC)c2)cc1OC`, the growth is 22.5% in the assay with DU-145 prostate; 7.11% (active) in the assay with K-562 leukemia; 54.5% in the assay on MALME-3M melanoma; 2.99% (active) with MDA-MB-231 breast; -63.3% (active) in the assay on RXF 393 renal; 13.2% in the assay on SF-268 CNS. Further, the growth in the assay with SF-295 CNS is 73.8%; in the assay with SF-539 CNS it was 6.56% (active); in the assay on M14 melanoma, -10.5% (active); in the assay on HCT-15 colon, -3.56% (active); in the assay on HT29 colon, -35.2% (active); in the assay with SNB-75 CNS, 64.9%. Moreover, the growth in the assay on SNB-19 CNS was 33.1%; with U251 CNS, 6.4% (active); in the assay with PC-3 prostate it was 43.6%; with SK-MEL-5 melanoma it was 77.9%; in the assay with UACC-62 melanoma it was -10.8% (active); in the assay with LOX IMVI melanoma, -66.4% (active). The growth in the assay on SK-MEL-28 melanoma was -9.43% (active).
Regarding `COc1cc2ncnc(NC3CCC(O)CC3)c2cc1OC` (stereo not drawn), the growth was 102% in the assay on DU-145 prostate; 58.2% in the assay on K-562 leukemia; 103% with MALME-3M melanoma; 93.7% with MDA-MB-231 breast; 102% in the assay on RXF 393 renal; 101% in the assay on SF-268 CNS. For the same compound, the growth is 94.9% in the assay with SF-295 CNS; 95.4% with SF-539 CNS; 98.8% in the assay with M14 melanoma; 101% in the assay with HCT-15 colon; 90% with HT29 colon; 91.9% in the assay on SNB-75 CNS. For the same compound, the growth in the assay on SNB-19 CNS was 97.4%; in the assay with U251 CNS, 90.2%; in the assay on PC-3 prostate, 87.7%; in the assay on SK-MEL-5 melanoma, 98.6%; in the assay on UACC-62 melanoma, 97.1%; with LOX IMVI melanoma, 95.3%. In addition, the growth in the assay with SK-MEL-28 melanoma is 108%.
Take `CCC(C)[C@H](NC(C)=O)C(=O)N[C@@H](CCCNC(=N)N)C(=O)N[C@@H](CCCCN)C(=O)N[C@@H](CC1CCC(O)CC1)C(=O)NC(C(=O)N[C@@H](CCSC)C(=O)N[C@@H](CCCNC(=N)N)C(=O)N[C@@]1(C)CCC/C=C\CCC[C@@](C)(C(=O)NC(C(=O)N[C@@H](CCC(=O)O)C(=O)N[C@@H](CC(C)C)C(=O)N[C@H](C(=O)N[C@@H](CCC(=O)O)C(N)=O)C(C)C)[C@@H](C)O)NC(=O)[C@H](CCC(N)=O)NC(=O)[C@H](CC(C)C)NC(=O)[C@H](CC(C)C)NC1=O)[C@@H](C)O` (stereo partly drawn): the growth is 93.7% in the assay with DU-145 prostate; 95.4% in the assay on K-562 leukemia; 102% with MALME-3M melanoma; 98.8% in the assay with MDA-MB-231 breast; 86.4% with RXF 393 renal; 47.9% in the assay on SF-268 CNS. For the same compound, the growth in the assay on SF-295 CNS is 101%; in the assay on SF-539 CNS it was 97.7%; in the assay with M14 melanoma, 75.6%; in the assay on HCT-15 colon it was 100%; in the assay with HT29 colon, 90.6%; with SNB-75 CNS, 107%. In addition, the growth is 110% with SNB-19 CNS; 98.9% with U251 CNS; 99.1% with PC-3 prostate; 102% in the assay on SK-MEL-5 melanoma; 99.6% in the assay with UACC-62 melanoma; 109% in the assay on LOX IMVI melanoma. For the same compound, the growth in the assay with SK-MEL-28 melanoma is 94.6%.
Consider `Nc1nc(-c2cccnc2)nc2c1sc(=S)n2-c1ccccc1`, for which the growth was 103% in the assay on DU-145 prostate; 106% with K-562 leukemia; 112% with MALME-3M melanoma; 65.2% in the assay on MDA-MB-231 breast; 100% in the assay on RXF 393 renal; 96% with SF-268 CNS. For the same compound, the growth was 111% in the assay on SF-295 CNS; 103% in the assay with SF-539 CNS; 106% in the assay with M14 melanoma; 104% in the assay with HCT-15 colon; 94.6% in the assay with HT29 colon; 94.9% in the assay with SNB-75 CNS. In addition, the growth in the assay with SNB-19 CNS is 95%; in the assay on U251 CNS, 88.2%; in the assay on SK-MEL-5 melanoma, 98.6%; in the assay on UACC-62 melanoma, 101%; in the assay on LOX IMVI melanoma it was 93.7%; in the assay with SK-MEL-28 melanoma it was 116%.
In the case of `CC(=O)N[C@H](C(=O)N[C@@H](CCCNC(=N)N)C(=O)N[C@@H](CCCCN)C(=O)N[C@@H](CCCNC(=N)N)C(=O)N[C@]1(C)CCCCCC/C=C\CCC[C@@](C)(C(=O)N[C@@H](CCCNC(=N)N)C(=O)N[C@@H](CCC(=O)O)C(=O)N[C@@H](CC(C)C)C(=O)N[C@H](C(=O)N[C@@H](CCC(=O)O)C(N)=O)C(C)C)NC(=O)[C@H](CCC(N)=O)NC(=O)[C@H](CC(C)C)NC(=O)[C@H](CC(C)C)NC(=O)[C@H](CCCNC(=N)N)NC(=O)[C@H](CCCNC(=N)N)NC(=O)[C@H](CC(C)C)NC1=O)C(C)C`, the growth with DU-145 prostate was -72.7% (active); in the assay on K-562 leukemia, -18.8% (active); in the assay with MALME-3M melanoma, -28.7% (active); in the assay on MDA-MB-231 breast it was -39.5% (active); in the assay with RXF 393 renal, -51.5% (active); with SF-268 CNS it was -51.5% (active). In addition, the growth was 14.3% in the assay with SF-295 CNS; -47% (active) with SF-539 CNS; -41.9% (active) in the assay with M14 melanoma; -10.8% (active) with HCT-15 colon; 15.7% in the assay on HT29 colon; 2.79% (active) in the assay with SNB-75 CNS. Further, the growth in the assay on SNB-19 CNS was 6.45% (active); in the assay with U251 CNS, -40.9% (active); with PC-3 prostate it was -4.64% (active); in the assay with SK-MEL-5 melanoma, -68.8% (active); with UACC-62 melanoma it was -43.3% (active); in the assay with LOX IMVI melanoma, 29.4%. Moreover, the growth in the assay on SK-MEL-28 melanoma was -29.7% (active).
